This note sets out measurements from PubChem BioAssay.

The structures appear in SMILES notation. Potency and affinity values are given separately. Active and inactive are the calls of the source. Where a call stands in place of a potency, no number is given. Unless noted, how the calls were made is not given here.

Chain of Calcium-dependent protein kinase 1 (Plasmodium falciparum (isolate 3D7)) (P62344 whole entry, looked up): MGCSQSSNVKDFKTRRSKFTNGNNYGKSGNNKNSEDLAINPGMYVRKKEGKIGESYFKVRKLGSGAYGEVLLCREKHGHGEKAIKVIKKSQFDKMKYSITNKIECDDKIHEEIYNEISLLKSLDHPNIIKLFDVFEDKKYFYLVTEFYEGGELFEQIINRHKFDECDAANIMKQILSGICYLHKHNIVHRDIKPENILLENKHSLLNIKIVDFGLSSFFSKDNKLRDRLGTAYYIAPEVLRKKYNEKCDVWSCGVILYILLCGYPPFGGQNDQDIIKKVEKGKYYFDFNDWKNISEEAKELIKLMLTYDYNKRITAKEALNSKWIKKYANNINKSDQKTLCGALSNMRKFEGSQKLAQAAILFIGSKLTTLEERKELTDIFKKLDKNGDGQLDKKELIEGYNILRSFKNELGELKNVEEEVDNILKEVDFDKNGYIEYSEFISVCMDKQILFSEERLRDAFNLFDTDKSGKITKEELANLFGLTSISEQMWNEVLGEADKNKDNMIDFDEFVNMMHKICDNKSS
Chain of Plasmodium falciparum protein kinase 6 (PK6, PF3D7_1337100) (Q8IDW1 1-305): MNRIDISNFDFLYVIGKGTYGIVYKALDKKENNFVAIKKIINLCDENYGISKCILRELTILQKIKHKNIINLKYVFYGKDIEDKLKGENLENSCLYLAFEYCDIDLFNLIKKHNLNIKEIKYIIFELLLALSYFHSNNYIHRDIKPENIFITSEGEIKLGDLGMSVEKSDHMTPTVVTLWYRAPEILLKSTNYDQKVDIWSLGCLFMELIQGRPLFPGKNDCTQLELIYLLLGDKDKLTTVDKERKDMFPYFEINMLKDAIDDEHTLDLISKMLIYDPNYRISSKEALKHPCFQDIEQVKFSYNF

The first assay has as its target Calcium-dependent protein kinase 1 (Plasmodium falciparum (isolate 3D7)) (UniProt P62344). Briefly: PfCDPK1 kinase inhibitors, biochemical, TCAMS library (AID 1159585; cut-off not given, nearly all actives have IC50 up to about 0.98 µM;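 further: inhibitors leave more ATP so luminescence rises with inhibition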). To be noted: recombinant PfCDPK1, Kinase-Glo ATP depletion luminescence. (In general: Kinase-Glo reads ATP consumption through a luciferase reaction.)
With `COc1ccc2nccc([C@@H](O)CN3CCC(NCc4cc5cc(C)ccc5s4)CC3)c2c1`, the outcome was inactive.
Regarding `COc1ccccc1N1CCN(C(C(=O)NCc2ccc(C)cc2)c2ccc(C)cc2)CC1` (stereo not given), the outcome was inactive.
For the compound `CNCCNCc1cccc(-c2ccc(-c3nc4ccccc4[nH]3)s2)c1`, the outcome was inactive.
On to `COc1ccccc1C1CCN(CCCCNC(=O)c2ccc(NC(=O)c3ccc(Cl)cc3)cc2)CC1`, for which the result was inactive.
`CN(C)CC(O)C(c1ccccc1)c1cccc(Br)c1` (stereo not given): the outcome was inactive.
On the same count and under the same terms, next, `CC(C)N1CCN(C(CN2CCN(CCCOc3ccc(-c4ccccc4)cc3)CC2)c2ccc(F)cc2)CC1` (stereo not given): “inactive”.
Turning to `CN1CCN(Cc2nc(-c3ccc4c(Nc5ccc(Oc6ccccc6)cc5)ccnc4c3)cs2)CC1`, the result was inactive.
Still for that read-out and setting: next, `CCN(CC)CC#Cc1ccc2[nH]c(C)c(Cl)c(=O)c2c1`: “inactive”; `O=S(=O)(NC1CCCCN(Cc2ccccc2O)C1)c1ccc(C(F)(F)F)cc1` (stereo not given): “inactive”; `NC1=NC2(CCCCC2)N(OCCCOc2cccc3ccccc23)C(N)=N1`: “inactive”.
For `Cc1cc(C(F)(F)F)nn1-c1ccc(NC(=O)c2ccco2)cc1`, the result was inactive.
For `NS(=O)(=O)NCCCN1CCN(c2ccccc2)CC1`, the outcome was inactive.
Turning to `CC(C)(C)c1ccc(-c2cc3c(ccc4nc(N)nc(N)c43)[nH]2)cc1`, the result was inactive.
On to `COc1ccccc1CCNc1nc(C)cc(NCCC(=O)NCCOc2ccccc2)n1`, for which the outcome was inactive.
`CCOc1cc(C)ccc1N(C1CCN(CCCCNC(=O)c2ccc(-c3ccc(C(F)(F)F)cc3)cc2)CC1)S(=O)(=O)c1ccccc1`: the outcome was inactive.
Regarding `Cc1ccc(NC(=O)N2CCCN(CCCCCNC(=O)/C=C/c3ccc(Cl)c(Cl)c3)CC2)cc1C`, the result was inactive.
On to `NCc1cccc(-c2ccccc2CNC2CCN(Cc3ccccc3)CC2)c1`, for which the outcome was inactive.
Consider `CCc1cc(=O)[nH]c(-n2nc(C)cc2NC(=O)CC(c2ccccc2)c2ccccc2)n1`, for which the outcome was inactive.
Take `COc1ccc2nccc([C@@H](O)CN3CCC(NC(=O)Cc4cc5ccccc5s4)CC3)c2c1`: the result was inactive.
`COc1ccc(C)cc1NC(=O)CSc1nc2cccnc2n1C1CCCCC1`: the outcome was inactive.
Consider `CC(CN(C)C)C(=O)Nc1cccc(-c2cccc(-c3nc4ccccc4[nH]3)c2)c1` (stereo not given), for which the outcome was inactive.
On to `CN(C)c1ccc(Br)c(Br)c1`, for which the result was inactive.
As for `CCCCCN1CCC(CNS(=O)(=O)c2ccc(C(=O)Nc3cccc(C(F)(F)F)c3)cc2)CC1`, the outcome was inactive.
Take `CN(C)CCN(C)Cc1ccc(-c2ccc(NS(=O)(=O)c3cccc4cccnc34)cc2)cc1`: the result was inactive.
`O=C(NCC1CCC(C(=O)O)CC1)c1ccc(/C=C/C(=O)N2CCc3ccccc3C2c2ccc3c(c2)OCO3)cc1` (stereo not given): the outcome was inactive.
As for `O=C(Nc1ccc([N+](=O)[O-])cc1)Nc1cc(C(F)(F)F)ccc1F`, the result was inactive.
`CN1CCN(c2ccnc3ccc(NC(=O)Nc4ccc(Br)cc4)cc23)CC1`: the result was inactive.
As to `COc1ccc(Nc2nccc(NCCNC(=O)Nc3cc(C)ccc3C)n2)cc1`, the result was inactive.
The same measure, in the same setting: next, `CCOc1cc(NC(=O)Nc2ccnc3ccccc23)cc(OC)c1`: “inactive”.
For `NC(N)=NC(=O)Nc1cc(Cl)c(Cl)c(Cl)c1`, the outcome was inactive.
Turning to `CC(C)(C)c1ccc(OCCCON2C(N)=NC(N)=NC2(C)C)cc1`, the outcome was inactive.
As for `COc1cc(OC)cc(-c2nn(-c3ccc([N+](=O)[O-])cc3Cl)c(=S)n2CC2CCCO2)c1` (stereo not given), the outcome was inactive.
Regarding `CN1CCN(c2ccnc3ccc(NC(=O)Cc4ccc5ccccc5c4)cc23)CC1`, the outcome was inactive.
As for `O=C(Nc1ccccc1)N(Cc1ccc(-c2ccc(CNC3CCCC3)cc2)cc1)C1CCN(Cc2ccccc2)CC1`, the outcome was inactive.
As for `CCCCN(CCCC)CCCCNc1c2ccc(Cl)cc2nc2ccc(OC)cc12`, the result was inactive.
Turning to `CC(C)(CNC(=O)/C=C/c1ccc(Cl)c(Cl)c1)CNc1cc(=O)c2ccccc2[nH]1`, the result was inactive.
Regarding `CC(C)CNCc1ccc(-c2ccc(CNC3CCN(Cc4ccccc4)CC3)cc2)cc1`, the outcome was inactive.
On to `CCN(CC)CCNc1ccnc2[nH]c3ccc(C)cc3c12`, for which the outcome was inactive.
Consider `CN1CCN(c2ccnc3ccc(NC(=O)Nc4cccc(C#N)c4)cc23)CC1`, for which the result was inactive.
On to `CC(O)C1CCCCN1C(=O)c1cccc(-c2cccc(-c3nc4ccc(C(F)(F)F)cc4[nH]3)c2)c1` (stereo not given), for which the outcome was inactive.

The next assay addresses Plasmodium falciparum protein kinase 6 (PK6, PF3D7_1337100) (UniProt Q8IDW1). Briefly: PfPK6 kinase inhibitors, biochemical, TCAMS library (AID 1159586). The note with it: recombinant PfPK6, Kinase-Glo ATP depletion luminescence.
Regarding `COc1ccc2nccc([C@@H](O)CN3CCC(NCc4cc5cc(C)ccc5s4)CC3)c2c1`, the result was inactive.
For the compound `COc1ccccc1N1CCN(C(C(=O)NCc2ccc(C)cc2)c2ccc(C)cc2)CC1` (stereo not given), the result was inactive.
Turning to `CNCCNCc1cccc(-c2ccc(-c3nc4ccccc4[nH]3)s2)c1`, the outcome was inactive.
For the compound `COc1ccccc1C1CCN(CCCCNC(=O)c2ccc(NC(=O)c3ccc(Cl)cc3)cc2)CC1`, the outcome was inactive.
Consider `CN(C)CC(O)C(c1ccccc1)c1cccc(Br)c1` (stereo not given), for which the outcome was inactive.
As for `CC(C)N1CCN(C(CN2CCN(CCCOc3ccc(-c4ccccc4)cc3)CC2)c2ccc(F)cc2)CC1` (stereo not given), the result was inactive.
The same measure, in the same setting: for `CN1CCN(Cc2nc(-c3ccc4c(Nc5ccc(Oc6ccccc6)cc5)ccnc4c3)cs2)CC1` the value was “inactive”.
On to `CCN(CC)CC#Cc1ccc2[nH]c(C)c(Cl)c(=O)c2c1`, for which the outcome was inactive.
On the same count and under the same terms, for `O=S(=O)(NC1CCCCN(Cc2ccccc2O)C1)c1ccc(C(F)(F)F)cc1` (stereo not given) the value was “inactive”.
Take `NC1=NC2(CCCCC2)N(OCCCOc2cccc3ccccc23)C(N)=N1`: the result was inactive.
For the compound `Cc1cc(C(F)(F)F)nn1-c1ccc(NC(=O)c2ccco2)cc1`, the result was inactive.
As for `NS(=O)(=O)NCCCN1CCN(c2ccccc2)CC1`, the result was inactive.
Turning to `CC(C)(C)c1ccc(-c2cc3c(ccc4nc(N)nc(N)c43)[nH]2)cc1`, the outcome was inactive.
As to `COc1ccccc1CCNc1nc(C)cc(NCCC(=O)NCCOc2ccccc2)n1`, the result was inactive.
Still for that read-out and setting: next, `CCOc1cc(C)ccc1N(C1CCN(CCCCNC(=O)c2ccc(-c3ccc(C(F)(F)F)cc3)cc2)CC1)S(=O)(=O)c1ccccc1`: “inactive”.
For `Cc1ccc(NC(=O)N2CCCN(CCCCCNC(=O)/C=C/c3ccc(Cl)c(Cl)c3)CC2)cc1C`, the outcome was inactive.
Consider `NCc1cccc(-c2ccccc2CNC2CCN(Cc3ccccc3)CC2)c1`, for which the outcome was inactive.
Turning to `CCc1cc(=O)[nH]c(-n2nc(C)cc2NC(=O)CC(c2ccccc2)c2ccccc2)n1`, the result was inactive.
Regarding `COc1ccc2nccc([C@@H](O)CN3CCC(NC(=O)Cc4cc5ccccc5s4)CC3)c2c1`, the outcome was inactive.
For `COc1ccc(C)cc1NC(=O)CSc1nc2cccnc2n1C1CCCCC1`, the result was inactive.
On to `CC(CN(C)C)C(=O)Nc1cccc(-c2cccc(-c3nc4ccccc4[nH]3)c2)c1` (stereo not given), for which the result was inactive.
As for `CN(C)c1ccc(Br)c(Br)c1`, the result was inactive.
Still for that read-out and setting: for `CCCCCN1CCC(CNS(=O)(=O)c2ccc(C(=O)Nc3cccc(C(F)(F)F)c3)cc2)CC1` the value was “inactive”; for `CN(C)CCN(C)Cc1ccc(-c2ccc(NS(=O)(=O)c3cccc4cccnc34)cc2)cc1`, “inactive”.
As for `O=C(NCC1CCC(C(=O)O)CC1)c1ccc(/C=C/C(=O)N2CCc3ccccc3C2c2ccc3c(c2)OCO3)cc1` (stereo not given), the outcome was inactive.
With `O=C(Nc1ccc([N+](=O)[O-])cc1)Nc1cc(C(F)(F)F)ccc1F`, the result was inactive.
Consider `CN1CCN(c2ccnc3ccc(NC(=O)Nc4ccc(Br)cc4)cc23)CC1`, for which the outcome was inactive.
For `COc1ccc(Nc2nccc(NCCNC(=O)Nc3cc(C)ccc3C)n2)cc1`, the result was inactive.
Take `CCOc1cc(NC(=O)Nc2ccnc3ccccc23)cc(OC)c1`: the outcome was inactive.
As for `NC(N)=NC(=O)Nc1cc(Cl)c(Cl)c(Cl)c1`, the result was inactive.
As for `CC(C)(C)c1ccc(OCCCON2C(N)=NC(N)=NC2(C)C)cc1`, the result was inactive.
Turning to `COc1cc(OC)cc(-c2nn(-c3ccc([N+](=O)[O-])cc3Cl)c(=S)n2CC2CCCO2)c1` (stereo not given), the outcome was inactive.
On to `CN1CCN(c2ccnc3ccc(NC(=O)Cc4ccc5ccccc5c4)cc23)CC1`, for which the result was inactive.
Same read-out and setting: next, `O=C(Nc1ccccc1)N(Cc1ccc(-c2ccc(CNC3CCCC3)cc2)cc1)C1CCN(Cc2ccccc2)CC1`: “inactive”; `CCCCN(CCCC)CCCCNc1c2ccc(Cl)cc2nc2ccc(OC)cc12`: “inactive”.
`CC(C)(CNC(=O)/C=C/c1ccc(Cl)c(Cl)c1)CNc1cc(=O)c2ccccc2[nH]1`: the outcome was inactive.
With `CC(C)CNCc1ccc(-c2ccc(CNC3CCN(Cc4ccccc4)CC3)cc2)cc1`, the result was inactive.
Take `CCN(CC)CCNc1ccnc2[nH]c3ccc(C)cc3c12`: the outcome was inactive.
As to `CN1CCN(c2ccnc3ccc(NC(=O)Nc4cccc(C#N)c4)cc23)CC1`, the outcome was inactive.
For `CC(O)C1CCCCN1C(=O)c1cccc(-c2cccc(-c3nc4ccc(C(F)(F)F)cc4[nH]3)c2)c1` (stereo not given), the result was inactive.
